Assay outcomes (PubChem BioAssay)
Sampled rows, rich in hits. Any-hit rate of the full collection: about 1.2%.
gsp ag: agonists of gsp mutant (McCune-Albright syndrome) | gsp mutant cells, cAMP HTRF, 30 min | Potency, µM (titrated, usually from 76.9 µM), usual class: activators | 340,000 compounds, 0.13% hits | AID 624287; active = well fitted activation curve with a large enough effect; inconclusive = small, poorly fitted or top-dose-only effect, or another doubt; inactive = no such curve, though single readings can be large or run the other way; cell line not stated here;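 note: phosphodiesterase inhibitor Ro 20-1724 added with compounds to block cAMP breakdown; nearly all actives have a fitted effect of over 60% in size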
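Cells in DMEM/10% FBS with G418 were pretreated with compounds in DMSO plus […] (300 uM stock) for 30 min at 37C. cAMP was measured by HTRF (cAMP-d2 plus anti-cAMP antibody-K) after 30 min at room temperature.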
RXFP1 agonist: activates the human relaxin receptor RXFP1. Q9HBX9. HEK293T-RXFP1 cAMP TR-FRET, 30 min; response scale: percent of porcine relaxin response, buffer zero. AID 2676. 370,000 compounds, 0.3% hits. Potency, µM (titrated, usually from 57.5 µM), hits mostly activators; active = well fitted activation curve with a large enough effect; inconclusive = small, poorly fitted or top-dose-only effect; note: nearly all actives have a fitted effect of over 60% in size
Target sequence (Q9HBX9 whole entry, looked up): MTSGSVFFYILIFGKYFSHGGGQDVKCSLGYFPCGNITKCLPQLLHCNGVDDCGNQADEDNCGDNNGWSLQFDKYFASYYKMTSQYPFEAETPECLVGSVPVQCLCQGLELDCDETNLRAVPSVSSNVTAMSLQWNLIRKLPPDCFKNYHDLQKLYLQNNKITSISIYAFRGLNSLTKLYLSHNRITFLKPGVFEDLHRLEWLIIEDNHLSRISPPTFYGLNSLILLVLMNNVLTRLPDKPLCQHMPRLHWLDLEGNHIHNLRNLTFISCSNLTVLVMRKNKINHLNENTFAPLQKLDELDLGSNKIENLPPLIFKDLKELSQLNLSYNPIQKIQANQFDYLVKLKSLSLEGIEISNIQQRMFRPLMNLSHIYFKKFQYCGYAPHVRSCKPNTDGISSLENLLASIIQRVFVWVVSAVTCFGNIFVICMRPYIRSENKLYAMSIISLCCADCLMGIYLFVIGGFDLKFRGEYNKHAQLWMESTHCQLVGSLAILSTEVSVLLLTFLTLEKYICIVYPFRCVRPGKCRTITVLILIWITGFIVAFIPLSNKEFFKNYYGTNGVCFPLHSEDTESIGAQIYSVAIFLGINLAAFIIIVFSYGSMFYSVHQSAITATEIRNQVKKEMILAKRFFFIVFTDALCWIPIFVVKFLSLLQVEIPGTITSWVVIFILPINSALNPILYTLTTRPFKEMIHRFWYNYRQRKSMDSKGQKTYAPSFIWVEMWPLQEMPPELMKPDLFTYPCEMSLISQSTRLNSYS
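cAMP rise read by TR-FRET after 30 min, 37C compound exposure (up to 58 uM) in RXFP1-transfected HEK293 cells with Ro 20174 present. EC50 from Hill-equation fits, with 29 nM porcine relaxin as 100% and buffer as basal.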
pAkt inh: inhibitors of Akt phosphorylation; Neuro2A IGF-stimulated pAkt S473 HTRF, 20 min; stronger effect = lower value; activity change, % for hits at 50 µM; 360,000 compounds, 0.32% hits; in the data active = activity change below about -80%; inconclusive = mostly about -51% to -80%
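Neuro2A cells in DMEM with 0.5% FBS, overnight at 37 deg C, given compound at single 50 µM final, then IGF (6 nM final) for 20 min at 37 deg C. Lysed; phospho-Akt Ser473 by HTRF after 24 h, 665/615 ratio.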
gsp antagonist: antagonists of gsp mutant (McCune-Albright syndrome) | gsp-mutant cells, cAMP HTRF, 30 min | Potency, µM (top dose mostly 76.9 µM), most hits filed as inhibitors | 340,000 compounds, 0.4% hits | AID 624288; calls by dose curve; cell line not stated here;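 note: intracellular cAMP measured with PDE inhibitor Ro 20-1724 present during compound exposure; nearly all actives have a fitted effect of over 65% in size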
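HTRF cAMP measurement after 30 min RT detection following 30 min, 37C compound treatment alongside […] (added as 300 uM solution) in G418-selected cells seeded at 2000/well and grown 16–24 h.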
RXFP1 antagonist: blocks the human relaxin receptor RXFP1; HEK293-RXFP1, relaxin-stimulated cAMP HTRF, 30 min; stronger effect = lower value; activity change, negative = inhibition, % at 57.5 µM; Q9HBX9; 350,000 compounds, 0.59% hits;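 active = activity change of -60% or lower, but not beyond a set lower limit; inconclusive = change between -60% and -40%, or beyond the set limit; inactive = change above -40%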
A number is an active result; - = inactive; ? = inconclusive; . = no result given; ! = not active in a repeat; [ ] = dose if it differs, or a comment.

SMILES	gsp ag	RXFP1 agonist	pAkt inh	gsp antagonist	RXFP1 antagonist
O=C(CSc1nc(O)cc(=O)n1-c1ccccc1)Nc1ccc2c3c(cccc13)CC2	-[15.4 µM]	-	-	7.1µM	?
Cn1c(=O)n(C)c2cc(NS(=O)(=O)c3ccc(F)cc3)c(NCc3ccccc3)cc21	.	-	.	.	-
O=C(C1=C(O)C(=O)N(CCc2ccccc2)C1c1ccncc1)c1cc2ccccc2o1 (centres undefined)	-[15.4 µM]	14.1µM	-	-	-
COc1ccc(Cn2c(=O)[nH]c3cc(C(=O)NCCC(C)C)ccc3c2=O)cc1	.	-	.	.	.
O=C(CC(=O)c1ccccc1O)c1ccc(F)cc1	?	-	-	39.8µM	-
COc1cccc(-c2nnc(SCC(=O)N3CCCc4ccccc43)o2)c1	?	-	-	-	-
Cc1ccccc1CS(=O)(=O)c1nnc([C@H](Cc2ccccc2)NC(=O)OC(C)(C)C)o1	-	-	-	-	-67
Cc1cccc(NC(=O)c2ccc(-n3cccn3)c([N+](=O)[O-])c2)c1	-	-	-116%	-	-
O=C(N/N=C1\C/C(=N\NC(=O)c2ccncc2)c2ccccc21)c1ccncc1	25µM	32µM	-	-	-
COc1ccc(N2CCN(C(=O)CCCCCn3c(=S)[nH]c4ccc(N5CCOCC5)cc4c3=O)CC2)cc1	-	.	-	.	-98
CC(C)(C)c1cc(NC(=O)COC(=O)c2ccc(O)cc2O)n(-c2ccccc2)n1	-[15.4 µM]	-	-	-	-
COc1ccc(C(=O)Nc2nnc(S(=O)(=O)N3CCCc4ccccc43)s2)cc1	.	-	.	.	-
CCOc1ccc(CNC(=O)CCC(=O)N2CC3CCCN3c3ccccc32)cc1 (centres undefined)	.	-	.	.	-
Cc1cc(OCC(=O)Nc2ccc(N3CCN(C(=O)c4ccco4)CC3)cc2)cc(C)c1Cl	-	-	-	-	-
Cc1oc2c(C)c3oc(=O)c(CC(=O)N4CCCCC4)c(C)c3cc2c1C	.	-	.	.	-
Cc1ccc2cccc(NC(=O)c3ccc(-c4cccc(Cl)c4Cl)o3)c2n1	.	-	.	.	.
CCOc1cc(/C=C2\SC(=S)N(NS(=O)(=O)c3ccccc3)C2=O)ccc1O	-	-	-	25µM	-
O=C(c1cccc(NS(=O)(=O)c2ccccc2)c1)N1CCN(c2ccccc2)CC1	-[15.4 µM]	-	-	-	-117
CN1Cc2cc(C(=O)N3CCC(C4CCNCC4)CC3)ccc2NC(CC(=O)O)C1=O (centres undefined)	.	.	.	.	-
CCOC(=O)[C@@](C)(N)Cc1ccc(O)c(O)c1	.	.	.	.	-
Cc1cc(C)c(NC(=O)CCN2C(=O)c3ccccc3Sc3ncccc32)c(C)c1	.	-	.	.	-
CSC1=NSC2=NC(=O)/C(=C\c3cccs3)C(=N)N12	-	-	-	35µM	-
CSC1=C(C#N)C(c2ccc3c(c2)OCO3)C2=C(CCCC2=O)N1 (centres undefined)	-	-	-	-	-
Cc1ccc(-c2cc(C(=O)NCc3cnn(C)c3)c3cc(Br)ccc3n2)cc1	-[15.4 µM]	22µM!	-	?	-
CCS(=O)(=O)c1nc(S(=O)(=O)c2ccc(C)cc2)c(N2CC(C)OC(C)C2)s1 (centres undefined)	?	28µM	-	-	-
SMILES	gsp ag	RXFP1 agonist	pAkt inh	gsp antagonist	RXFP1 antagonist
CCN1CCN(C(c2ccc(SC)cc2)c2c(O)cc(C)n(Cc3ccco3)c2=O)CC1 (centres undefined)	.	-	.	.	-
CCOC(=O)c1ccc(C(=O)OCC)nc1	-	-	-106%	-	-
Cc1ccc(Nc2nccc(N(C)c3ccc4c(C)n(C)nc4c3)n2)cc1S(N)(=O)=O	.	.	.	.	-
CCOc1ccccc1CN1CCc2nc(N3CCN(c4ccccc4F)CC3)ncc2C1	.	-	.	.	-60
O=C(COC(=O)[C@@H]1CC(O)CN1S(=O)(=O)c1ccccc1[N+](=O)[O-])c1ccccc1 (some centres undefined)	-	-	-	-	-
CCCCCC[C@@H](CCC)C(=O)O	.	.	.	.	-
CCOC(=O)c1cccc(NC(=O)c2cccnc2)c1	-	-	-	-	-
COC(=O)C1=C(C)N(c2cccc(Cl)c2)C(=O)C1	-	-	-118%	-	-
CC1(C)Cc2ccccc2-c2nnc(SCc3ccccc3)n21	-	-	-	-	-
COc1ccc(CCN2C(=O)C(O)=C(C(=O)c3ccco3)C2c2cccs2)cc1OC (centres undefined)	18µM	?	-	-	-
